PubChem BioAssay

Experiment: S. cerevisiae growth modulation with rapamycin, primary screen, strain BY4716, OD600, 96 h (AID 1091); also: test concentration not given here
Conditions: higher = more signal, called active from +8 up or from −8 down

z-score, inactive:
CCOC(=O)NN=C1C[C@@H](O)[C@@H](O)[C@@H]2[C@@H]3C(=O)N([C@@H](C)c4ccccc4)C(=O)[C@@H]3CC[C@@H]12 -0.231
COC(=O)[C@@H]1CC[C@H](C)[C@@H](c2ccc(C)cc2)N1C(=O)c1ccc(C=NO[C@@H](C)c2cn([C@H](CO)Cc3ccccc3)nn2)cc1 1.25
O=C1CCCC=C1C(O)CCOC(c1ccccc1)(c1ccccc1)c1ccccc1 (stereo unspecified) 1.55
COC(=O)CC=C[C@@H](C)[C@@H]1C=C[C@H](O)[C@@H](CO)O1 0.531
C[C@@H](ON=C1[C@H]2CCn3c(=O)n(-c4ccccc4)c(=O)n3[C@H]2[C@H](O)[C@@H]2O[C@H]12)c1cn([C@@H]2COC[C@H]2O)nn1 0.0921
CO[C@@H]1COC(=O)[C@H](CCSC)NC(=O)CC=C[C@@H](C)COC(=O)CCC[C@H]1C -1.25
COc1cccc([C@@H]2Oc3ccc(OC)cc3C(=O)[C@H]2O)c1 -2.1
C=CC1=C[C@H](O)[C@@H]2O[C@@H]2C12OCCCO2 -0.138
CCOC(=O)NN=C1C[C@@H](O)[C@@H](O)[C@@H]2[C@@H]3C(=O)N(Cc4ccccc4)C(=O)[C@@H]3CC[C@H]12 -1.33
COC(=O)[C@@H]1CC[C@H](C)[C@@H](c2ccc(C)cc2)N1C(=O)c1ccc(C=NO[C@H](C)c2cn([C@H](CO)Cc3ccccc3)nn2)cc1 0.619
COc1cc(O)c(C(=O)C=Cc2ccc3c(c2)OCO3)c(OC)c1 2.26
CCOC(=O)[C@H](CC(C)C)NC(=O)CCC1CC(OC(=O)NCc2cccc3ccccc23)CC2(CCCC(COC(=O)NCC3CCCCC3)O2)O1 (stereo partly specified) 0.0127
Cc1cc2c(c(=O)o1)[C@@H](O)[C@H]1O[C@H]1C2=O 0.233
Cc1ccc(S(=O)(=O)NC(CCc2ccccc2)CC(=O)C(C)(C)C)cc1 (stereo unspecified) 0.269
C[C@@H](c1ccccc1)N1C(=O)[C@H]2[C@H]3[C@H](O)[C@H](O)CC(=NO[C@@H]4O[C@H](CO)[C@@H](O)[C@H](O)[C@H]4O)[C@@H]3CC[C@H]2C1=O -0.967
CCN1C(=O)[C@@H]2[C@H]3C(=CC[C@@H]2C1=O)C1(OCCCO1)[C@H]1O[C@H]1[C@H]3O 1.66
CCOC(=O)[C@H](CC(C)C)NC(=O)CCC1CC(OC(=O)NCc2cccc3ccccc23)CC2(CCCC(COC(=O)NCCCN3CCCC3=O)O2)O1 (stereo partly specified) -0.224
CC(=O)OC[C@H]1OC(ON=CC[C@@H]2C=C[C@H](OC(C)=O)[C@@H](COC(C)=O)O2)[C@H](OC(C)=O)[C@@H](OC(C)=O)[C@@H]1OC(C)=O (stereo partly specified) -0.64
COc1ccc(O[C@@H]2[C@H](O)CO[C@@H]2C=Cc2ccccc2)cc1 0.0945
O=C1[C@H]2[C@H]3[C@H](O)[C@H](O)CC(=NOC[C@@H](O)COCc4ccco4)[C@H]3CC[C@H]2C(=O)N1C[C@@H]1CCCO1 -0.318
CC(C)=CCCC(C)=CCON=C1C[C@@H](O)[C@@H](O)[C@@H]2[C@@H]3C(=O)N(C(C)(C)C)C(=O)[C@@H]3CC[C@@H]12 0.361
C#CCCCON=C1C[C@@H](O)[C@@H](O)[C@@H]2[C@@H]3C(=O)N(CCC(=O)OCC)C(=O)[C@@H]3CC[C@H]12 -0.947
C[C@H]1CC[C@H]2C(=O)O[C@H](COc3ccc(C(C)(C)C)cc3)CN2[C@@H]1c1ccc(Br)cc1 0.474
CC(C)=CCCC(C)=CCON=C1C[C@@H](O)[C@@H](O)[C@@H]2[C@@H]3C(=O)N(c4cccc(Oc5ccccc5)c4)C(=O)[C@@H]3CC[C@@H]12 -0.184
COc1ccc(O[C@H]2C=C[C@@H](c3ccccc3)O[C@@H]2COC(=O)CCC(C)=NOC(C)CN2CCCc3nc(C)c(C)cc32)cc1 (stereo partly specified) -0.0642
COC(=O)[C@H](C)NC(=O)CCC1CC(OC(=O)NCc2cccc3ccccc23)CC2(CCCC(COC(=O)NCC(c3ccccc3)c3ccccc3)O2)O1 (stereo partly specified) -0.691
C=COC[C@@H]1CN2[C@@H](CC[C@@H](C)[C@@H]2c2ccc(Br)cc2)C(=O)O1 -0.61
CCOC(=O)[C@H](CC(C)C)NC(=O)CCC1CC(OC(=O)NCc2cccc3ccccc23)CC2(CCCC(COC(=O)NCCC(C)C)O2)O1 (stereo partly specified) -1.89
CCOC(=O)[C@H](Cc1ccccc1)NC(=O)CCC1CC(OC(=O)NCCc2ccc(F)cc2)CC2(CCCC(COC(=O)NCCc3ccccc3OC)O2)O1 (stereo partly specified) 0.785
CO[C@H](C1CCCCC1)[C@H](C)C=CCC(=O)OCCCc1ccccc1 1.49
O=C1C[C@@H](O)[C@@H](O)[C@@H]2[C@@H]3C(=O)N(Cc4ccccc4)C(=O)[C@@H]3CC[C@@H]12 -0.115
CCN1C(=O)[C@H]2[C@H]3[C@H](O)[C@H](O)CC(=NOCC(C)C)[C@@H]3CC[C@H]2C1=O -0.242
COC(=O)CC=C[C@@H](C)[C@@H](C=NOC[C@H]1O[C@H](c2ccccc2)C=C[C@@H]1Oc1ccc(OC)cc1)OC 0.439
CC(CCN1CCc2nc(-c3ccccc3)c(-c3ccccc3)cc2C1)=NOC[C@@H](O)[C@H]1O[C@@H]2OC(C)(C)O[C@@H]2[C@H]1O -4.56
O=C(NN=C1C[C@@H](O)[C@@H](O)[C@@H]2[C@@H]3C(=O)N(C4CCCCC4)C(=O)[C@@H]3CC[C@@H]12)OCc1ccccc1 -0.157
COc1ccc(O[C@H]2C=C[C@@H](c3ccccc3)O[C@@H]2CON=C(C)CCC(=O)OC[C@H]2O[C@H](c3ccccc3)C=C[C@@H]2Oc2ccc(OC)cc2)cc1 0.525
